Hits are enriched below; roughly 3.3% of the tested compounds scored in any of these assays.
GRIN3A LBD mod – modulates the human NR3A ligand-binding domain | hit rate 2.5% among 340,000 | Tm shift relative to glycine control, % at 25 µM | NR3A LBD differential scanning fluorimetry, Tm shift; 0% = protein alone, 100% = glycine-bound protein;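 active = melting temperature shift of at least 10% of the positive control shift, at one fixed dose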
UBC13 inh – blocks human UBC13 polyubiquitin chain formation. P61088. TR-FRET. inhibition, % at 20 µM. hit rate 0.47% among 330,000. AID 485273; in the data active = inhibition above about 45%, passing the limit was not always enough
SUMO HTRF inh – blocks human SUMOylation mediated by UBC9 | HTRF SUMOylation assay, SAE1/SAE2 + UBC9, in vitro | inhibition, % at 35 µM | hit rate 0.36% among 290,000; in the data active = inhibition above about 50%, passing the limit was not always enough
sPLA2-III inh – Blocks human group III sPLA2 activity; inhibition, % at 12.2 µM; QFRET BODIPY PC-A2 liposome hydrolysis, fluorescence; AID 743126; hit rate 0.56% among 370,000;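 active = inhibition above mean plus 3 SD of compounds lying within the high and low control bounds, cut at about 19% in these data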
Target sequence (Q9NZ20 whole entry, looked up): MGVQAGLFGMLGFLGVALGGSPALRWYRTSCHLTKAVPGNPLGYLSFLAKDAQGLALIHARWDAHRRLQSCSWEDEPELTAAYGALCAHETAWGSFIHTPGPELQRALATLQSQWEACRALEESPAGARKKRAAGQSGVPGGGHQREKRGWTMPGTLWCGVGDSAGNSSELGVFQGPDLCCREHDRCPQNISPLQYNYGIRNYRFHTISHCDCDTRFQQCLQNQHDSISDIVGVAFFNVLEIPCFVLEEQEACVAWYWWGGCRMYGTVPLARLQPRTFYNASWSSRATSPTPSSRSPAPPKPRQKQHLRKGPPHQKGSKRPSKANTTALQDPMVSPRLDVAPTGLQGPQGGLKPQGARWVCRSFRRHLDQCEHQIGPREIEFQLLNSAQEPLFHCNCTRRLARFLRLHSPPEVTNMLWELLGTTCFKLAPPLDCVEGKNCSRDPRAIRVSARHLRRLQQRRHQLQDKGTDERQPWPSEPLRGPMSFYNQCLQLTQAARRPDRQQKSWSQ
hGIII sPLA2 conf – human GIII-sPLA2 inhibition, confirmation; recombinant hGIII-sPLA2, BODIPY PC-A2 QFRET fluorescence; shares compounds with sPLA2-III inh; inhibition, % at 12.2 µM; hit rate 34% among 2,000;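 active = mean inhibition across triplicates above the hit cutoff set in the earlier primary screen, cut at about 19% in these data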
BODIPY interf – optically interferes with 535nm fluorescence in sPLA2 counter-screen | shares compounds with sPLA2-III inh | BODIPY FL product fluorescence interference, QFRET | inhibition, % at 12.2 µM | hit rate 8.5% among 2,000 | AID 743282;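 active = average inhibition above the solvent-only control mean plus 3 SD, cut at about 6% in these data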
BODIPY interf DR – counter-screen for HGIII-sPLA2 inhibitors: 535nm fluorescence interference, dose response. 240 tested, under 10 active. BODIPY FL product fluorescence interference, cell-free. shares compounds with sPLA2-III inh. IC50, µM;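 active = IC50 at or below 10 µM; inactive = IC50 above 10 µM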
Numbers stand for hits; . = inactive; / = no result shown.

SMILES	GRIN3A LBD mod	UBC13 inh	SUMO HTRF inh	sPLA2-III inh	hGIII sPLA2 conf	BODIPY interf	others
C=CCN1[C@H](Cc2ccccc2)COc2cc(F)ccc2S1(=O)=O	/	/	/	.	/	/
Cc1ccc(-c2noc(CCC(=O)NCC3CCCO3)n2)cc1 (stereo not given)	.	.	.	.	/	/
CCOC(=O)c1cccc(NC(=O)CN(C)S(=O)(=O)c2ccc(F)cc2)c1	/	/	/	.	/	/
COc1ccc2nc(Nc3ccc4c(c3)OCO4)sc2c1	16.3	.	.	85.7	.	.
CCN(CC)c1ccc(/C=N/NC(=S)NCc2ccccc2)c(O)c1	.	.	.	35.6	25.4	10.9
C=CCOC(=O)N1CCN(C(=O)c2ccc3c(c2)nc(C)n3C2CCCC2)CC1	/	/	/	.	/	/
COC(=O)[C@]12C[C@H](CC(=O)NCc3cccc(C(F)(F)F)c3)C(=O)N(Cc3ccco3)C1=C[C@H](C(C)C)O[C@@H]2C1CC1	/	/	/	.	/	/
O=C(N/N=C/c1ccc(O)c(O)c1O)/C(=C/c1ccc([N+](=O)[O-])cc1)NC(=O)c1ccccc1	.	.	.	24.6	28.7	6.1
C=CCNC(=O)COc1cc(C)ccc1C	.	.	.	19.6	.	.
CC1=NN(c2ccccc2)C(=O)/C1=C/C=C/c1ccccc1	.	.	.	23.0	46.0	10.8
COc1ccc2nc(Nc3nc4cc5c(cc4s3)OCO5)sc2c1	14.4	.	.	23.2	36.7	.	BODIPY interf DR=.
Nn1c(SCc2cccc3ccccc23)nnc1-c1cc(-c2ccc(Cl)cc2)n[nH]1	/	/	/	.	/	/
COc1ccc(/C=N/NC(=O)c2ccc3c(c2)OCCO3)cc1[N+](=O)[O-]	.	.	.	24.1	.	.
COc1cc(C)c2sc3ccccc3c(=O)c2c1NCCN(C)C	/	/	/	19.7	.	.
CCN(CC)c1ccc(C=Nc2ccccc2C)c(O)c1	.	.	.	20.2	.	.
CCOc1ccc(C(=O)NC(=S)Nc2ccc(NC(=O)CC)cc2)cc1[N+](=O)[O-]	.	.	.	.	/	/
Cc1ccc2nc(NNC(=O)c3ccc4c(c3)OCCO4)sc2c1	.	.	.	25.0	31.7	.	BODIPY interf DR=.
COc1ccc(NC(=S)NCc2ccc3c(c2)cc(C)n3C)cc1	.	.	.	22.4	.	.
COc1cc(C(=O)NNc2nc3cc4c(cc3s2)OCO4)cc(OC)c1OC	.	.	.	19.2	.	.
COc1cc(/C=N/NC(=O)c2ccc3c(c2)OCCO3)cc(Br)c1O	.	.	.	20.1	.	.
S=C1NCN(C2CCCCC2)CN1CCc1ccccc1	.	.	.	21.5	20.5	.
O=[N+]([O-])c1ccc(N2N=C(c3ccco3)CC2c2ccccc2)cc1 (stereo not given)	.	.	.	22.9	20.1	9.3

Screens deposited in PubChem BioAssay by several laboratories.
